# PINK1 modulator: A Quantitative High throughput Screen to Identify Chemical Modulators of PINK1 Expression; PINK1 immunofluorescence, high-content cytometry, 24 h; Potency, µM (series often up to 76.6 µM), hits mostly activators; hit rate 0.2% among 410,000; AID 624263, 2012; active means well fitted activation curve with a large enough effect; inconclusive means small, poorly fitted or top-dose-only effect; cell line not stated here; further: nearly all actives have a fitted effect of over 65% in size
#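 Compound titrations (5 concentrations, 24 h) on a stable cell line; DMSO and CCCP controls. Endpoint: fixed-cell PINK1 immunofluorescence with mitochondrial, cell and nuclear markers, scanned by microplate cytometer.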
# PTAP TSG101 blk: qHTS Assay for Iinhibitors of HIV-1 Budding by Blocking the Interaction of PTAP/TSG101; Fluorescence polarization, FITC-PTAP peptide / Tsg101 binding; Potency, µM (highest dose often 115 µM), most hits filed as inhibitors; 340,000 tested, under 10 active; AID 493005, 2010; active means well fitted inhibition curve with a large enough effect in the main read-out, with a control signal flat, not every such curve was filed as active; inconclusive means small, poorly fitted or top-dose-only effect, or effect the other way, or a change in a side signal; inactive means no such curve, though single readings can be large or run the other way
# Target sequence (Q99816 whole entry, looked up): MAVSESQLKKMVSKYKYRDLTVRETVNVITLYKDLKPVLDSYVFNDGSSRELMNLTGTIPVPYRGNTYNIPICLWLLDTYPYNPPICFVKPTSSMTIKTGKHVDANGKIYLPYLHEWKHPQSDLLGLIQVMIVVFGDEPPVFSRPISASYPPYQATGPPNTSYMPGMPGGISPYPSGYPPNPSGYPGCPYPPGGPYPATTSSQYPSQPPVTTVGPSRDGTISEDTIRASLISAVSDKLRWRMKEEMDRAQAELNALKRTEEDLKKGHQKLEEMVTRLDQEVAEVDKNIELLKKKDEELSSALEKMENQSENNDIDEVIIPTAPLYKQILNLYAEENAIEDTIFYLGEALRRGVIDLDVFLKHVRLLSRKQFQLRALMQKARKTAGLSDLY
#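 Compounds were pin-transferred onto Tsg101 binding domain (10 uM final) in HEPES pH 7.5 buffer, then FITC-PTAP peptide was added at 50 nM final. After 20 min at RT, polarization reported peptide displacement across a qHTS concentration series.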
# HTT ATP protect: qHTS Multiplex Assay to Identify Dual Action Probes in a Cell Model of Huntington: Cytoprotection (ATP) | PC12 HTT-Q103 induced, cytoprotection, ATP luminescence, 40 h | Potency, µM (titrated, usually from 56.4 µM), usual class: activators | hit rate 0.14% among 230,000 | AID 1471, 2008; further: nearly all actives have a fitted effect of over 45% in size
#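 Compounds added alongside 100 nM tebufenozide, which induces toxic Q103 huntingtin exon 1-GFP in stable PC12 cells; surviving cells quantified by luminescent ATP measurement. Medium: phenol red-free DMEM, 5% equine and 5% calf serum.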
# Anesthetic bind: qHTS Assay for Identification of Novel General Anesthetics. Ferritin light chain (Equus caballus), P02791. apoferritin/1-aminoanthracene competitive binding, fluorescence. Potency, µM (highest dose often 77.5 µM), usual class: inhibitors. hit rate 0.074% among 350,000. AID 485281, 2010; further: nearly all actives have a fitted effect of over 20% in size
# Target sequence (P02791 2-175 limits assumed): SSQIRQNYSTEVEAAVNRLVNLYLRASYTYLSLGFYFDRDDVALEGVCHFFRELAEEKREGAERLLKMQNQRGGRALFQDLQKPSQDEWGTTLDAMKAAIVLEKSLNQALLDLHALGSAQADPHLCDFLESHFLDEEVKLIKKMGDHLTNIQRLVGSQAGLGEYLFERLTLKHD
#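 Steps: apoferritin (10 uM) was premixed with half-saturated 1-AMA in PBS, compounds were pin-transferred, plates stood 10 min at room temperature, fluorescence was read at 380/535 nm, and curves were fitted with a Hill equation.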
# Epigenetic derep: Quantitative High-Throughput Screen for Regulators of Epigenetic Control; hit rate 0.2% among 280,000; Potency, µM (series often up to 53.9 µM), hits mostly activators; AID 1865, 2009; murine LDR cells, GFP reporter derepression, 30 h; further: nearly all actives have a fitted effect of over 60% in size
#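 In this reporter-derepression format, murine cells bearing a silenced integrated CMV-GFP locus incubate with test compound (30 h, 37 C), then are washed and imaged; fluorescent objects of 20–120 um count as induced cells.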
# HttQ103 aggreg: qHTS Multiplex Assay to Identify Dual Action Probes in a Cell Model of Huntington: Aggregate Formation (GFP) | PC12 HttQ103-GFP aggregates, Acumen cytometry, 40 h | Potency, µM (doses to about 46.1 µM), hits mostly inhibitors | hit rate 1.1% among 220,000 | AID 1688, 2009; further: nearly all actives have a fitted effect of over 60% in size
#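 Compounds (qHTS titration) were added to PC12 cells expressing an ecdysone-driven HTT exon 1 Q103–GFP fusion after induction with 100 nM tebufenozide. Aggregate formation was measured as GFP objects in cell lysates.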
# A number is an active result; n = inactive; u = inconclusive; x = not tested or not shown; ! = not active in a repeat; [ ] = remark or other dose. Shown is part of a subset that was picked to be rich in hits. Unless noted, the call rests on the fitted dose curve; in most records, active means well fitted curve in the direction sought with a large enough effect; inconclusive means small, poorly fitted or top-dose-only effect, or another doubt; inactive means no such curve, though single readings can be large; an effect the other way counts as inactive or inconclusive.
SMILES,PINK1 modulator,PTAP TSG101 blk,HTT ATP protect,Anesthetic bind,Epigenetic derep,HttQ103 aggreg
O=C1/C(=C/c2ccc(N3CCCC3)cc2)NC(=S)N1C1CC1,u,u,n,n,17.8µM,n
FC(F)(F)c1nnc2c(Sc3ccccn3)nc3ccccc3n12,n,n,11.2µM,n,n,x
CC1CCCC(C)N1C(=O)c1cccc2c1-c1ccccc1/C2=N/O (centres undefined),n,n,n[1.9 µM],n,n,7.9µM
Cc1cccc(C(=O)Nc2ccc(C(=O)OCc3cc(=O)n4nc(CC(C)C)sc4n3)cc2)c1,n,x,x,n,n,x
CC1=C(c2ccc(F)cc2)S(=O)(=O)N=C1N1CCC(C(=O)NCCc2cccc(C)c2)CC1,n,x,x,u,n,x
COc1ccc(-n2c(C)cc(/C=C3\SC(=S)N(Cc4ccco4)C3=O)c2C)cc1,n,n,n[10 µM],n,u,n
O=C(Nc1nc2c(Cl)cccc2s1)c1ccc(Br)o1,14µM,n,n,u,n,n
CCC1(C)Cc2c(sc3nnn(CC(=O)Nc4cccc5ccccc45)c(=O)c23)CO1 (centres undefined),u,n,n,u,n,n
CC(C)n1c(-c2ccc(C(C)(C)C)cc2)n[nH]c1=S,n,n,n,u,n,8.91µM
CC(=O)c1ccc(F)c(-c2cc(C)cc3c2OC(CNC(=O)Cc2ccc4c(c2)OCO4)C3)c1 (centres undefined),n,x,x,x,x,x
COC(=O)Cn1c2ccc(Cl)cc2c2nc(C)sc21,n,n,n[10 µM],n,n,n[9.22 µM]
FC(F)(F)c1cc(C(F)(F)F)c2ccc(N/N=C/c3ccccc3)nc2n1,n,n,n,n,n,n
CC(C)(C)C1CCc2c(sc(NC(=O)c3cc4ccccc4c(=O)o3)c2C(N)=O)C1 (centres undefined),n,x,x,n,n,x
C/C(O)=C/c1nc2ccccc2[nH]c1=O,n,n,n[10 µM],n,n,n
Cc1cc(=O)[nH]c(SCC(=O)Nc2cccc3ccccc23)c1C#N,n,n,n,n,n,3.2µM
O=C(c1ccc(C23CC4CC(CC(C4)C2)C3)o1)N1CCOCC1,n,n,n,n,n,5.62µM
Cc1nc(NCCc2ccc(F)cc2)c2nnn(Cc3ccccc3)c2n1,n,n,x,n,x,x
CC(=O)c1nnn(-c2nc(C#N)nc(N3CCOCC3)n2)c1C,n,x,x,x,x,x
CN1/C(=C/c2cccc[n+]2CCO)Sc2ccccc21,n,n,x,n,x,x
Cn1c(=O)oc2cc(S(=O)(=O)N3CCCC(C(=O)N4CC=C(c5ccccc5)CC4)C3)ccc21 (centres undefined),x,x,n,n,n,11µM
O=C(Oc1c(CN2CCOCC2)cc(Cl)c2cccnc12)c1ccccc1Cl,n,n,n,n,u,u
O=C(COC(=O)C1CC1)c1c[nH]c2ccccc12,n,n,x,n,n,0.0316µM
NCCNC(=S)S,x,x,n[10 µM],x,x,x
Cc1ccc(NC(=O)c2cc(C(=O)c3cc(Cl)ccc3O)cn(-c3ccc(C)cc3)c2=O)cc1,35.5µM,n,n[10 µM],n,n,u
COc1ccc(C(=O)/C(C#N)=N/Nc2cccc([N+](=O)[O-])c2)cc1,14.1µM,n,n[10 µM],n,n[10.1 µM],u
SMILES,PINK1 modulator,PTAP TSG101 blk,HTT ATP protect,Anesthetic bind,Epigenetic derep,HttQ103 aggreg
Cc1ccc(/C=C(\C#N)C(=O)Nc2cccc(Br)c2)o1,n,x,x,n,n,x
CCOC(=O)/C(=N/Nc1ccc(Cl)cc1)Sc1nnnn1-c1ccc(C)cc1,n,n,n[10 µM],n,n,2.51µM
CCCC(=O)NC(c1ccccc1OC)c1ccc2cccnc2c1O (centres undefined),n,n,n[10 µM],n,7.08µM,u
O=C(c1cc(COc2c(F)cccc2F)on1)N1CCC(c2ccncc2)CC1,n,n,n,n,n,20µM
Oc1ccccc1Nc1nc2ccccc2n2nnnc12,n,x,x,n,13µM,x
COc1cccc(CN(C)C(=O)c2cnn(-c3nccc(-c4ccc5c(c4)OCO5)n3)c2C)c1,n,x,x,x,x,x
C/C(=N\NC(=O)CSCc1ccc([N+](=O)[O-])cc1)c1ccccc1O,n,n,x,n,n,10µM
Nc1nc(SCc2ccc(Cl)cc2Cl)nc2nc3c(cc12)CCCC3,u,n,x,n,18µM,n
Cc1cc(/C=N/n2cnnc2)c(C)n1-c1ccc(OCc2ccc(Cl)cc2Cl)cc1,n,n,n,n,n,6.31µM
O=C(CCl)NCc1cc(-c2ccc(Cl)cc2)no1,n,n,n,n,n,35.5µM
C=C1C=C(C(F)F)n2ncc(C(=O)NCc3ccc(Cl)cc3)c2N1,n,x,x,x,x,x
CCc1ccc(/C=C2\SC(=S)N(CCC(=O)N3CCN(C)CC3)C2=O)cc1,n,n,17.8µM,n,n,n
CC(C)CCNC(=O)CN1C(=O)c2cccnc2Oc2ccccc21,n,x,x,n,n,x
COC(=O)c1cccc(C(=O)N2CCc3c(cnc(C)c3CNC(=O)c3ccsc3)C2)c1,n,x,x,x,x,x
CCOCC(=O)Nc1ccc2c(c1)OCCO2,n,n,n,n,n,n
Oc1c(Cl)cc(Cl)c2cccnc12,n,n,n,n,u,8.9µM
Cc1nn(CCCC(=O)Nc2cc(Oc3ccc(F)cc3)cc([N+](=O)[O-])c2)c(C)c1[N+](=O)[O-],n,n,n[10 µM],n,n,n
COc1ccc(C(NC(C)=O)c2ccc3cccnc3c2O)cc1OC (centres undefined),n,x,x,x,x,x
CCCCNc1c(-c2ccc(SC3CCCCC3)c(OC)c2)nc2ccc(C)cn12,25.1µM,n,x,x,x,x
CN(C)CC(C)(O)c1ccc2c(c1)CN(Cc1cn(C)c3ccccc13)CCO2 (centres undefined),n,x,x,x,x,x
Cc1ccc([N+](=O)[O-])cc1N=Nc1c(C)[nH]n(C(N)=S)c1=O,n,n,x,n,x,x
O=C(O)C1C2CCC(O2)C1C(=O)Nc1cnn(Cc2ccccc2)c1 (centres undefined),n,n,n,n,n,n
COc1cc(SC)ccc1C(=O)NC(C)C,n,n,13µM,u,n,n
CCC1CN(Cc2ccc(COC)o2)Cc2cc(OC)ccc2O1 (centres undefined),n,x,x,x,x,x
Cc1[nH]c2ccc(C(=O)NCCCN3CCCCC3)cc2c1C,n,n,x,n,n,x
Cc1ncc([N+](=O)[O-])n1Cc1ccccc1,n,n,n[10 µM],n,n,n
Cc1nn(-c2ccccc2)c(N)c1Sc1ccccc1[N+](=O)[O-],n,n,n[10 µM],n,n,3.5µM
Cc1ccccc1-c1ccc(CN2CCc3nnc(C(NS(C)(=O)=O)C(C)C)n3CC2)cc1 (centres undefined),n,x,x,x,x,x
